Growth data for six compounds are collected here from PubChem BioAssay (NCI).

Several values for one entry are separate records, joined by “and”; a condition that tells them apart may be missing. Equal values may be shown once. About 83,000 compounds went through this panel and 20% of them were active in at least one assay; those are over-represented in the sample as a whole.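 Method: cells in 96-well plates; compound added at one concentration; 48 h incubation; percent growth measured; values under 10 scored active.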 Activity calls are given as the source filed them.

Common to all, as to experiment: NCI-60 one-dose screen, 48 h (100 = growth as untreated, 0 = no growth, -100 = all killed)
Common to all, as to conditions: 10 µM unless noted

In test [1] the test system is HCT-15 colon.
Test [2] deals with HT29 colon.
Test [3] deals with SNB-75 CNS.
In test [4] the test system is SNB-19 CNS.
Test [5] concerns U251 CNS.
The test system of test [6] is PC-3 prostate.
Test [7] deals with SK-MEL-5 melanoma.
For test [8], the system named is UACC-62 melanoma.
For test [9], the system named is LOX IMVI melanoma.
Test [10] relates to SK-MEL-28 melanoma.
In test [11] the test system is SK-MEL-2 melanoma.
Test [12] has as its system EKVX NSCLC.
The test system of test [13] is SN12C renal.
Test [14] deals with UO-31 renal.
Test [15] concerns TK-10 renal.
The test system of test [16] is ACHN renal.
The subject of test [17] is CAKI-1 renal.
In test [18] the test system is A498 renal.
The subject of test [19] is CCRF-CEM leukemia.
Test [20] relates to MOLT-4 leukemia.

For `CC(C)(C)c1cc(NC(=O)Nc2ccc(-c3cn4c(n3)sc3cc(OCCN5CCOCC5)ccc34)cc2)no1`, the growth in [1] was 23.8% (inactive) and 51.5% (inactive); in test [2], -41.7% (active) and -1.96% (active); in test [3], 45.4% (inactive) and -7.53% (active); in [4], 37.4% (inactive) and 11.4% (inactive); in test [5] it was -3.4% (active) and 0.378% (active); in test [6], 22.8% (inactive) and 15.2% (inactive). In addition, the growth in [7] was 13.5% (inactive) and 9.61% (active); in [8], -53.4% (active) and 5.34% (active); in [9], 0.319% (active) and 23.4% (inactive); in test [10], 42.9% (inactive) and 33.8% (inactive); in [11] it was 10.8% (inactive); in test [12], 47.6% (inactive) and 68.4% (inactive). For the same compound, the growth is 15.6% (inactive) and 19.3% (inactive) in test [13]; 10.7% (inactive) and 28.2% (inactive) in [14]; 24.2% (inactive) and 45% (inactive) in [15]; 12.4% (inactive) and 26.7% (inactive) in [16]; 30.4% (inactive) and 13.4% (inactive) in test [17]; 8.16% (active) and 37.7% (inactive) in test [18]. In addition, the growth was 18.7% (inactive) and 20% (inactive) in test [19]; 1.69% (active) and 40% (inactive) in test [20].
Regarding `COc1ccc(C2=C(CN)C(O)NC(=NCC(=O)c3ccc4ccccc4c3)N2)cc1` (stereo not given), the growth in test [1] is 106% (inactive); in [2] it was 101% (inactive); in test [3], 87.2% (inactive); in test [4], 104% (inactive); in test [5], 102% (inactive); in test [6] it was 104% (inactive). In addition, the growth in [7] was 108% (inactive); in [8], 101% (inactive); in test [9] it was 95.5% (inactive); in [10] it was 103% (inactive); in test [11] it was 99.9% (inactive); in test [12], 113% (inactive). For the same compound, the growth was 103% (inactive) in test [13]; 81% (inactive) in [14]; 98.1% (inactive) in test [15]; 94.5% (inactive) in test [16]; 94.5% (inactive) in [17]; 118% (inactive) in test [18]. Also, the results for the growth in test [19] and in test [20] were 110% (inactive) and 98% (inactive), respectively.
As for `CN(C)CCCn1c2c(c3ccc(N4CCNCC4)cc3c1=O)C(=O)c1ccccc1-2`, the growth is -36.5% (active) in [1]; -52.4% (active) in test [2]; 22.3% (inactive) in test [3]; -13.9% (active) in test [4]; -54.1% (active) in test [5]; -34.7% (active) in test [6]. Moreover, the growth is 28.7% (inactive) in [7]; 51.8% (inactive) in [8]; -90% (active) in test [9]; 59.7% (inactive) in test [10]; 39.6% (inactive) in test [11]; -39% (active) in test [12]. For the same compound, the growth is 6.82% (active) in [13]; 2.6% (active) in test [14]; -0.224% (active) in [15]; -10.5% (active) in test [16]; 5.62% (active) in test [17]; 74.3% (inactive) in test [18]. Also, the growth in test [19] is -4.22% (active); in test [20], -21.9% (active).
With `O=C(/C=C/C12c3ccccc3C(c3ccccc31)C1C(=O)NC(=O)C12)c1ccncc1` (stereo not given), the growth in test [1] was 4.66% (active); in test [2], 12.1% (inactive); in test [3] it was 13.7% (inactive); in [4] it was 14.5% (inactive); in [5], 7.81% (active); in [6], 20.8% (inactive). Further, the growth in [7] is 27.6% (inactive); in test [8], 23.4% (inactive); in test [9], -10.7% (active); in test [10], 24.7% (inactive); in test [11], 46.6% (inactive); in test [12], 80.6% (inactive). Also, the growth was 7.85% (active) in test [13]; 26.5% (inactive) in [14]; 17.5% (inactive) in test [15]; 23.7% (inactive) in [16]; 43.9% (inactive) in test [17]; 87.4% (inactive) in test [18]. For the same compound, the values for the growth in test [19] and in [20] were -12.7% (active) and 1.28% (active), respectively.
For `COc1ccc(C(=O)c2ccc(OC)c(OC)c2OC)cc1`, the growth in [1] was 26.6% (inactive) and 27.2% (inactive); in test [2], 4.69% (active) and 12.7% (inactive); in [3], -3.95% (active); in [4] it was 43.6% (inactive) and 41.7% (inactive); in test [5] it was 31.3% (inactive) and 26.2% (inactive); in [6], 35.5% (inactive) and 32.9% (inactive). Also, the growth was 18.8% (inactive) in test [7]; 40.8% (inactive) and 50.7% (inactive) in test [8]; 34.3% (inactive) and 39.8% (inactive) in [9]; 45.3% (inactive) and 50.3% (inactive) in [10]; 17.6% (inactive) and 57.5% (inactive) in test [11]; 48.1% (inactive) and 39% (inactive) in test [12]. Also, the growth in [13] was 56.1% (inactive) and 43.4% (inactive); in [14] it was 41.8% (inactive) and 24.1% (inactive); in [15], 34.4% (inactive) and 54.2% (inactive); in test [16] it was 42.5% (inactive) and 53.8% (inactive); in test [17] it was 14.4% (inactive) and 21% (inactive); in test [18], 4.87% (active) and -9.47% (active). The growth in test [19] is 37.3% (inactive); in test [20], 41.5% (inactive) and 36.8% (inactive).
Regarding `Nc1n[nH]c2cccc(C#Cc3cccc(NC(=O)c4ccc(N5CCOCC5)c(C(F)(F)F)c4)c3)c12`, the growth in test [1] is 8.44% (active); in test [2] it was 3.29% (active); in test [3], -25.6% (active); in test [4] it was 26.1% (inactive); in [5], 16.6% (inactive); in [6], 1.76% (active). The growth was 23.4% (inactive) in test [7]; -5.9% (active) in [8]; -96.9% (active) in test [9]; 8.55% (active) in test [10]; -7.56% (active) in test [11]; 18.4% (inactive) in test [12]. For the same compound, the growth in [13] was 9.03% (active); in test [14], -31.7% (active); in [15] it was 16.5% (inactive); in test [16], -0.609% (active); in test [17], 9.52% (active); in test [18], -34.3% (active). In addition, the growth is 10.5% (inactive) in test [19] and 7.67% (active) in test [20].
